This is an account of results in PubChem BioAssay (NCATS).

Molecules are shown by their SMILES. Inconclusive results are not listed. Activity calls are given as the source filed them. Unless noted, calls come from the whole dose curve; as a rule, active = well fitted curve in the direction sought with a large enough effect; inconclusive = small, poorly fitted or top-dose-only effect, or another doubt; inactive = no such curve, though single readings can be large; an effect the other way counts as inactive or inconclusive.

In assay [1] the target is D(1A) dopamine receptor (Homo sapiens) (UniProt P21728). Briefly: HTS Assay for Allosteric Agonists of the Human D1 Dopamine Receptor: Primary Screen for Agonists (AID 488981). Note: 0% is about no effect. A digest of the protocol:
(§1)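 Tetracycline-induced HEK293 Trex D1 cells with forced coupling to calcium, loaded with no-wash calcium dye; kinetic fluorescence read 180 s after compound addition for agonism, then a further 180 s after an EC20 dopamine challenge for potentiation.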

Assay [2] has the same target. In words: HTS Assay for Allosteric Agonists of the Human D1 Dopamine Receptor: Primary Screen for Potentiators (AID 488982). Note: 0% is about no effect. In short, it runs like this:
as §1

Assay [3] shares this target. Briefly: HTS Assay for Allosteric Agonists of the Human D1 Dopamine Receptor: Primary Screen for Antagonists (AID 488983).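 Note: calcium flux response to an EC80 dopamine challenge measured with no-wash dye; % is set by controls: 0 for no effect and ±100 for the full control effect; nearly all actives have a fitted effect of over 65% in size.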 In short, it runs like this: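 Tetracycline-induced HEK293 T-REx cells expressing force-coupled D1 were plated overnight at 30 C, dye-loaded for calcium, and read kinetically. Compounds were pinned in, then an EC80 dopamine challenge followed after 180 s to reveal antagonism.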

Assay [4] in a line: Validation screen for small molecules that induce genotoxicity in human embryonic kidney (HEK293T) cells expressing luciferase-tagged ELG1 (AID 493106). Note: 0% is about no effect. In short, it runs like this: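 HEK293T cells expressing luciferase-tagged ELG1 were exposed to compound or DMSO vehicle for 16 hr at 37 °C, 5% CO2. Genotoxic stress raises ELG1 levels, so increased luciferase signal after ONE-Glo addition and 30 min at room temperature marks hits.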

Assay [5] has as its target ATPase family AAA domain-containing protein 5 (Homo sapiens) (UniProt Q96QE3). In words: Validation screen for small molecules that inhibit ELG1-dependent DNA repair in human embryonic kidney (HEK293T) cells expressing luciferase-tagged ELG1 (AID 493107).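 Note: cells co-treated with the DNA-damaging agent 5-fluorouridine alongside compound; series mostly up to about 46 µM; % is set by controls: 0 for no effect and ±100 for the full control effect; inhibitors lower the ELG1-luciferase luminescence signal; nearly all actives have a fitted effect of over 70% in size.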 In short, it runs like this: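 HEK293T cells expressing luciferase-tagged ELG1 were co-treated with 5-fluorouridine and compound or DMSO for 16 hr at 37 °C, 5% CO2. Luciferase activity was then read with ONE-Glo after 30 min at room temperature; suppressed signal indicates blocked ELG1 function.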

Assay [6] in a line: Nrf2 qHTS screen for inhibitors: Validation (AID 493153; active = well fitted inhibition curve with a large enough effect in the main read-out, with a control signal flat, not every such curve was filed as active). To be noted: Potency: luciferase luminescence; viability change: measured here: cytotoxicity max response. In short, it runs like this: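 A549 cells carrying an ARE-driven firefly luciferase reporter, in 5% FBS OPTI-MEM, were treated with compounds in concentration-response for 18-24 h at 37°C. Viability was read by CellTiter-Fluor fluorescence, then Nrf2 activity by luciferase luminescence.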
(In general: qHTS replaces the single test concentration by a dilution series.)

Assay [7] is described as follows: qHTS for Inhibitors of Cell Surface uPA Generation: Validation Assay (AID 493164).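 Note: RAW 264.7 macrophage cells exposed to compound for 18 h; 0% is about no effect.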 A digest of the protocol:
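RAW 264.7, 4000 cells/well, o/n plating; cpd 7-pt 1:5 dilution 2.45 nM–38.3 uM final; 18 h, 37 C/5% CO2; ATP-Lite, 5 s luminescence exposure.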

Assay [8] deals with Peptidyl-prolyl cis-trans isomerase NIMA-interacting 1 (Homo sapiens) (UniProt Q13526). Briefly: qHTS Validation Assay to Find Inhibitors of Pin1 (AID 504536; active = well fitted inhibition curve with a large enough effect in the polarisation, with a control signal flat, not every such curve was filed as active; the % refers to the polarisation;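 note: 0% = full Pin1 enzyme wells and -100% = no-enzyme wells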). A digest of the protocol:
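Fluorescence polarization competition: compounds (titration) displace HiFluor-488-labeled Pin1-1b peptide from Pin1 (0.3 uM final) in pH 7.5 HEPES buffer with DTT, 10 min at room temperature; %Activity normalized to no-enzyme wells, curves fitted.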

The target of assay [9] is Phosphoglycerate kinase, glycosomal (Trypanosoma brucei brucei) (UniProt P07378). In words: qHTS Validation Assay to Find Inhibitors of Phosphoglycerate Kinase (AID 504547).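 Note: control wells lack PGK and mark full inhibition.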 A digest of the protocol:
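PGK activity was coupled to GAPDH (100nM final), which generates the unstable substrate 1,3-bisphosphoglycerate in-well. Reactions ran 60 minutes at room temperature in 100mM TEA pH 7.6, 5mM MgCl2, 0.01% Tween-20, then Kinase-Glo Plus luminescence was read.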

In assay [10] the target is phosphoglycerate mutase (Leishmania major) (UniProt Q4Q090). In words: qHTS Validation Assay to Find Inhibitors of Phosphoglycerate Mutase (AID 504548). Note: series mostly up to about 58 µM; % is set by controls: 0 for no effect and ±100 for the full control effect. To be noted: Potency: inhibition qHTS. In short, it runs like this:
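Luminescent end-point read-out via Kinase-GloPlus after a 10-minute development. Reaction: 1.25nM Leishmania major PGAM with substrate and compound, 45 minutes at room temperature in TEA buffer (pH 7.6) with MgCl2 and Tween-20.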

For assay [11], the target named is Ubiquitin carboxyl-terminal hydrolase 1 (Homo sapiens) (UniProt O94782). Briefly: Inhibitors of USP1/UAF1: Pilot qHTS (AID 504865). Note: nearly all actives have a fitted effect of over 35% in size. Note: potency is the fitted concentration of half-maximal effect. A digest of the protocol: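 In 50mM HEPES pH 7.8 containing 0.5mM EDTA, 1mM TCEP, 0.1 mg/ml BSA and 0.01% Tween-20, 1nM USP1/UAF1 is exposed to compound for 15 min, then Ub-Rho (150nM final) is added and fluorescence is read over time.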
Chain of Ubiquitin carboxyl-terminal hydrolase 1 (Homo sapiens) (O94782 whole entry, looked up): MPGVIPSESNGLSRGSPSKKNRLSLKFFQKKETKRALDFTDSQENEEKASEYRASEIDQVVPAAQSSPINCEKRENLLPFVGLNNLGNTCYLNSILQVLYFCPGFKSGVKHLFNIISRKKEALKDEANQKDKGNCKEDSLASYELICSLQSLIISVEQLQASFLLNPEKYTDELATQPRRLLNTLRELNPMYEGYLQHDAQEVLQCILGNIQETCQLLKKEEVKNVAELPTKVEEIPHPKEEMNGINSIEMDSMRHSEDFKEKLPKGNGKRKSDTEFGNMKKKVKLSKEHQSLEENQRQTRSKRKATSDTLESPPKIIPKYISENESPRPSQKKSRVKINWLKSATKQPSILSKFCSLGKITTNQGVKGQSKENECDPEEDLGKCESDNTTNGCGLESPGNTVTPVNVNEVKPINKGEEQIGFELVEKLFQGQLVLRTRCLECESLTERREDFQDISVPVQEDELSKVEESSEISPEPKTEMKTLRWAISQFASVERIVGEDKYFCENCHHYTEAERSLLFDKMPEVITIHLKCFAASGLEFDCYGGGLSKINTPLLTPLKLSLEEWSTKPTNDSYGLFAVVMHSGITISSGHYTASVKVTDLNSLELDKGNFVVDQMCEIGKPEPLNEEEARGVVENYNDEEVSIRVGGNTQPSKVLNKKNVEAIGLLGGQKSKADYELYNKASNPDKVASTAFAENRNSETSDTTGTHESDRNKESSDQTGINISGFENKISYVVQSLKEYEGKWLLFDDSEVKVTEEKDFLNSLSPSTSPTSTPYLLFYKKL

The nature of assay [12]: qHTS for Inhibitors of ATXN expression: Validation of Cytotoxic Assay (AID 588349). Note: % is set by controls: 0 for no effect and ±100 for the full control effect. A digest of the protocol:
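HEK293 cells were dosed with titrated compounds for 72 hr at 37 degrees C. Viability was read by CellTiter Glo luminescence, with intracellular ATP as the marker of cell survival.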

Assay [13] can be described thus: qHTS for Inhibitors of ATXN expression: Validation (AID 588378). Note: series mostly up to about 57 µM; % is set by controls: 0 for no effect and ±100 for the full control effect; nearly all actives have a fitted effect of over 75% in size. In short, it runs like this: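 Compounds were pinned onto attached HEK293 cells carrying an ATXN2-firefly luciferase construct and incubated 24 hrs at 37 degrees C. Each well then received a fluorescent viability reagent followed by luciferase substrate for end-point luminescence.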
The target of assay [14] is Transient receptor potential cation channel subfamily V member 1 (Homo sapiens) (UniProt Q8NER1). Briefly: HTS Assay for Compounds that Act as Enhancers of the Vanilloid Receptor 1 (AID 488979). Note: 0% is about no effect. In short, it runs like this:
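TRPV1 cells loaded with Fluo-8 calcium dye; compound added and Ca2+ signal (ex 480/em 520 nm) followed 3 min, then capsaicin at EC20 added and read 2 more min to detect enhancement.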

For assay [15], the target named is Thyrotropin receptor (Homo sapiens) (UniProt P16473). In words: qHTS Assay for Antagonists of the Thyroid Stimulating Hormone Receptor (AID 488980). Note: series mostly up to about 58 µM; 0% is about no effect. A digest of the protocol:
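Readout is cAMP by HTRF competition between cellular cAMP and cAMP-d2 for a cryptate-labelled antibody. Antagonism was assessed in TSHR-transfected HEK293 cells stimulated with 4 nM TSH (EC80, final) in the presence of RO 20-1724.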

Assay [16] concerns the target Galactokinase (Homo sapiens) (UniProt P51570). In words: qHTS Validation Assay for Inhibitors of Human Galactokinase (GALK) (AID 493189). Note: 0% is about no effect. A digest of the protocol: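 5 nM GALK / 100 uM galactose / 35 uM ATP, 20 mM HEPES pH8.0, 5 mM MgCl2, 60 mM NaCl, 1 mM DTT, 0.01% BSA (final). RT 1 h; Kinase-Glo Plus luminescence.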
The target of assay [17] is Thyrotropin-releasing hormone receptor (Homo sapiens) (UniProt P34981). In words: qHTS for Small Molecule Agonists and Allosteric Enhancers of Human TRH Receptor: Validation Screen for Agonists (AID 493127;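 active = calcium activation more than 3 SD above the typical response in the agonist read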;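 note: intracellular calcium rise by fluo-8 fluorescence before TRH EC20 addition; 0% is about no effect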). To be noted: TRH receptor agonist cell assay; at 2 µM; stronger effect = higher value. A digest of the protocol: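 TRHR-expressing cells were plated overnight in serum-containing medium, then loaded with fluo-8 calcium dye at room temperature for 30 min–1.5 h. After a 10 s baseline, compound was pin-transferred and calcium fluorescence (ex 480/em 530) read kinetically for agonist response.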
Chain of Thyrotropin-releasing hormone receptor (Homo sapiens) (P34981 whole entry, looked up): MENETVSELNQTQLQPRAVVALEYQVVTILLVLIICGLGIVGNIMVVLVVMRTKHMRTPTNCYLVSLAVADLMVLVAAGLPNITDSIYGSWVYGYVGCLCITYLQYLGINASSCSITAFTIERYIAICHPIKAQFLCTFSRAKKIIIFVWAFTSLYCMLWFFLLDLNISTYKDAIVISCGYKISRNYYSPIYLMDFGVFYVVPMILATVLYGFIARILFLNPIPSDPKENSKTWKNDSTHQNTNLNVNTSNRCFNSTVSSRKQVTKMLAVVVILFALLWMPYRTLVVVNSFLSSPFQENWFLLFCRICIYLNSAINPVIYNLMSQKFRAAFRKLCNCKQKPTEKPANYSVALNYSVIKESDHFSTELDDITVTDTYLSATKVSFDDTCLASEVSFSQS

A short description of assay [18]: Validation screen for small molecules that induce DNA re-replication in SW480 colon adenocarcinoma cells (AID 504364). Note: 0% is about no effect. A digest of the protocol: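 SW480 cells seeded at 250 per well were exposed to compound or DMSO for 48 hr at 37 C, 5% CO2, then stained with Hoechst for 40 min. DNA content per nucleus was imaged (405 nm ex, 500-530 nm em).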

Chain of phosphoglycerate mutase (Leishmania major) (Q4Q090 1-553): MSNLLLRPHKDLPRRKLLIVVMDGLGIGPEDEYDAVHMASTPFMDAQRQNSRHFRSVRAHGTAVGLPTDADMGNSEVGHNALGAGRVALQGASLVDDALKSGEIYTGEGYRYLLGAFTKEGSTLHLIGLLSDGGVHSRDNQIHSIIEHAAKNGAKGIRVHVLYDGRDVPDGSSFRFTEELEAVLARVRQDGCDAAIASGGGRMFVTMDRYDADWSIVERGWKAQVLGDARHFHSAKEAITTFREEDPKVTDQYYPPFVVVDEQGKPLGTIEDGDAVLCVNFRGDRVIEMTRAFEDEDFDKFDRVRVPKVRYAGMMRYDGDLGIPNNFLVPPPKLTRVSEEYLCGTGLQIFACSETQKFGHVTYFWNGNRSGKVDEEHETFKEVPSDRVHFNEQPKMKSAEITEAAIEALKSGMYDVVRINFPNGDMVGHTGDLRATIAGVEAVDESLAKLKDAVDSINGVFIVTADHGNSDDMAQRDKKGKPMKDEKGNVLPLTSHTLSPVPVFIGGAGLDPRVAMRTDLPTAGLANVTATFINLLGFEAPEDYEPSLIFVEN
Chain of Thyrotropin receptor (Homo sapiens) (P16473 whole entry, looked up): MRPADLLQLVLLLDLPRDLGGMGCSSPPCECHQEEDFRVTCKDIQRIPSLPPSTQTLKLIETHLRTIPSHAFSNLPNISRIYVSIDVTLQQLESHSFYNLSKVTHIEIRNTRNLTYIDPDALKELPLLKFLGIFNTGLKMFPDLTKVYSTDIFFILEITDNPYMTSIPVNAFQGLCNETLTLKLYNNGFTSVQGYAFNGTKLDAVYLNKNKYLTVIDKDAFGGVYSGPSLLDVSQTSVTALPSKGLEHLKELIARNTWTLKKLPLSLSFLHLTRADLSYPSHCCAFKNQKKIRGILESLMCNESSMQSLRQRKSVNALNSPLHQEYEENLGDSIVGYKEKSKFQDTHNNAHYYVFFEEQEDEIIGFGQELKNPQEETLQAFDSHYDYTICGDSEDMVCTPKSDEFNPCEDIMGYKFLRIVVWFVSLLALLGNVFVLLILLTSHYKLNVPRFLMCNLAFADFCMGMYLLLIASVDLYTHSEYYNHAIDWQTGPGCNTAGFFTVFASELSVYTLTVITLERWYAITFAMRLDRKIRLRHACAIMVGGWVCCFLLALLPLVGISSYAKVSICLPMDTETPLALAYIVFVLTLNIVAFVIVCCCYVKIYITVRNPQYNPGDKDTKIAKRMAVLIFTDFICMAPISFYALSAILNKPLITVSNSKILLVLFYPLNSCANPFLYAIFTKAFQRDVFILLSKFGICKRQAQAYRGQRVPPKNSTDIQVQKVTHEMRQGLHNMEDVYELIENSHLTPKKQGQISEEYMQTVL
Chain of Transient receptor potential cation channel subfamily V member 1 (Homo sapiens) (Q8NER1 whole entry, looked up): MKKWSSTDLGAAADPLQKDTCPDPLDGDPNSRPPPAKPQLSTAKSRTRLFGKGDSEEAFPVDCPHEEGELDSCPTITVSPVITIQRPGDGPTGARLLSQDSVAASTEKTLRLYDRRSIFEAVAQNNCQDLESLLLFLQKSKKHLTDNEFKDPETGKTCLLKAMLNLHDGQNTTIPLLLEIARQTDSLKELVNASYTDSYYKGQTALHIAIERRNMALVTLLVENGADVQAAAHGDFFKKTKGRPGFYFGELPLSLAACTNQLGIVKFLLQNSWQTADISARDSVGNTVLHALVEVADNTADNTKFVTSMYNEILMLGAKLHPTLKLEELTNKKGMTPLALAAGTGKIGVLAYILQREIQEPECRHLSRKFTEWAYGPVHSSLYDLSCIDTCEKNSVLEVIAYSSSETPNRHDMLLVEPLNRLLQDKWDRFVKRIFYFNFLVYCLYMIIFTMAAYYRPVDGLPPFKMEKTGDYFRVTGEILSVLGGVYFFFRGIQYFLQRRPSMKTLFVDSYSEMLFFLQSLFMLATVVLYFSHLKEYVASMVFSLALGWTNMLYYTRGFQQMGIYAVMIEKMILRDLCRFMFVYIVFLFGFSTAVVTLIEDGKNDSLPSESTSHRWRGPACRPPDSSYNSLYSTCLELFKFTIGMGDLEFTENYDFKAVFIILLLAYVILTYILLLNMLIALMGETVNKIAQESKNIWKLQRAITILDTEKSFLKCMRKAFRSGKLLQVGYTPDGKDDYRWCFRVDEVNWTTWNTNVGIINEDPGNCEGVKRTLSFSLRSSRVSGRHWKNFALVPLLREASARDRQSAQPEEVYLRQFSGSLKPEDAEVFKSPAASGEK
Chain of Galactokinase (Homo sapiens) (P51570 whole entry, looked up): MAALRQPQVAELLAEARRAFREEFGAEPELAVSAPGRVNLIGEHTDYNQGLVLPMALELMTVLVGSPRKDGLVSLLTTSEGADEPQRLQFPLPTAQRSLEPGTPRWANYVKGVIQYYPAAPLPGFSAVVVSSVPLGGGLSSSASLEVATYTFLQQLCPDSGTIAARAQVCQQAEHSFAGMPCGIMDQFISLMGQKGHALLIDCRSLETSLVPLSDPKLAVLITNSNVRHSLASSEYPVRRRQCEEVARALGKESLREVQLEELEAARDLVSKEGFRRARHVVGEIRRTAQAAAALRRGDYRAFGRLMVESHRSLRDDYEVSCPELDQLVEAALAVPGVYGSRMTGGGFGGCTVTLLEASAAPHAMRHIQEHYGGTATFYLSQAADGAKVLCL
Chain of D(1A) dopamine receptor (Homo sapiens) (P21728 whole entry, looked up): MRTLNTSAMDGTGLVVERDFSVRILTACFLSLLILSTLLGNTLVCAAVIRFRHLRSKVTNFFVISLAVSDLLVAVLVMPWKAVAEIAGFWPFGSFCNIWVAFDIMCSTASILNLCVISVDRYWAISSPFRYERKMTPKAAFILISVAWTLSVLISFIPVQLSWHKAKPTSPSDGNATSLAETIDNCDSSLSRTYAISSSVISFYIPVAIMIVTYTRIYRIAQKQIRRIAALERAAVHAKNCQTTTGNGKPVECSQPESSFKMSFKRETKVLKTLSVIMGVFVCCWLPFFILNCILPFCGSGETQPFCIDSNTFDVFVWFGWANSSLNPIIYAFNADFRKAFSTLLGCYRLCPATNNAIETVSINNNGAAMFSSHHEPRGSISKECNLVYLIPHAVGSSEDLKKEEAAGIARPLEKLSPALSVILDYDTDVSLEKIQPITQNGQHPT
Chain of Peptidyl-prolyl cis-trans isomerase NIMA-interacting 1 (Homo sapiens) (Q13526 whole entry, looked up): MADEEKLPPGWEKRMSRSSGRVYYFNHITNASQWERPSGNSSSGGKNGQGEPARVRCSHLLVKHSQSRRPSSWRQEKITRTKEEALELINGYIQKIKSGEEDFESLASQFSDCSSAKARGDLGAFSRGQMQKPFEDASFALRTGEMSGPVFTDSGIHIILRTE
Chain of Phosphoglycerate kinase, glycosomal (Trypanosoma brucei brucei) (P07378 whole entry, looked up): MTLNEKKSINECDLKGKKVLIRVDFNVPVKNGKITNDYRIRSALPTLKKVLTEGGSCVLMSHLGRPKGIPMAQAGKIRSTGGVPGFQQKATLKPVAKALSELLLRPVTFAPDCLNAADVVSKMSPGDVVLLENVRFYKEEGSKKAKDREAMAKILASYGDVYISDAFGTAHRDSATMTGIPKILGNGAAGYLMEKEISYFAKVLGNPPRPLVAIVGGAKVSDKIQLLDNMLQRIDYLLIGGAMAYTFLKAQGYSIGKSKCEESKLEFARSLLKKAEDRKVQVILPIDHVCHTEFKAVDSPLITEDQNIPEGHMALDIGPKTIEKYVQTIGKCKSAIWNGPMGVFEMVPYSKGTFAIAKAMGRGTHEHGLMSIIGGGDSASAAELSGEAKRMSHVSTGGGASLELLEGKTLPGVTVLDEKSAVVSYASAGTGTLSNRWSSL

For the compound `CCCn1c(=O)c(C)cn2nc(N)nc12`, the Potency entry in assay [1], in [2], in assay [3], in [4], in assay [5] and in assay [6] was “inactive” in each case. Moreover, the Potency entry in assay [8], in assay [9], in assay [10], in assay [11], in [12] and in [13] was “inactive” throughout. The viability change in [6] was -13%. The call in [7] was inactive.
On to `Nc1ncnc2c1c(-c1ccc(Oc3ccccc3)cc1)cn2C1CCCC1`, for which the result in assay [14], in assay [15] and in assay [7] was inactive. Moreover, the Potency result in assay [1], in assay [4], in assay [16], in assay [8], in assay [9] and in [10] was “inactive” each time. Besides, the Potency result in assay [11] is “inactive”.
As for `C[C@H](O)C(=O)C1=Nc2c(nc(N)[nH]c2=O)NC1`, the result in assay [14], in [15] and in assay [7] was inactive. The Potency result in assay [2], in assay [3], in assay [4], in assay [5], in assay [6] and in assay [16] was “inactive” throughout. In addition, the Potency result in [18], in assay [8], in [9] and in assay [10] was “inactive” each time. Moreover, in [17], the activation was 1.06% (inactive). The viability change in assay [6] was 8.34%. In addition, the Potency in assay [11] was 56.2 µM (active).
As for `CC(C)[C@@H]1CC[C@@H](C)C[C@@H]1P(=O)(c1ccccc1)c1ccccc1`, the Potency result in assay [1], in assay [2], in assay [3], in [4], in assay [5] and in [6] was “inactive” throughout. Further, the Potency result in [8], in [9], in assay [10], in assay [11], in [12] and in assay [13] was “inactive” throughout. Further, the viability change in [6] is -1.08%. In addition, the compound was classed as inactive in assay [7].
For the compound `Cc1cc(Cn2cnc3c2C[C@@H](C(=O)O)N(C(=O)C(c2ccccc2)c2ccccc2)C3)ccc1N`, the Potency entry in [1], in [2], in [3], in assay [4], in assay [5] and in assay [6] was “inactive” in each case. In addition, the Potency entry in [8], in assay [9], in [10], in assay [11], in assay [12] and in [13] was “inactive” each time. For the same compound, in assay [6], the viability change came out at 6.54%. In assay [7], the outcome was inactive.
`CC(N)(Cc1ccc(O)c(O)c1)C(=O)O` (stereo not drawn): the result in [14] and in [7] was inactive. The Potency result in assay [1], in [3], in assay [4], in assay [5], in [6] and in assay [16] was “inactive” each time. Also, the Potency entry in assay [18], in [8], in [11] and in [13] was “inactive” throughout. Moreover, the activation in assay [17] is 0% (inactive). In [6], the viability change was -0.588%.
As to `C=CCN1CCc2c(cc(O)c(O)c2Br)[C@@H](c2ccccc2)C1`, the result in assay [14], in assay [15] and in assay [7] was inactive. The Potency entry in [2], in assay [4], in assay [5], in assay [6], in assay [16] and in [8] was “inactive” in each case. Besides, the Potency entry in [9], in assay [10] and in assay [12] was “inactive” throughout. Besides, the activation in [17] was -5.81% (inactive). The viability change in [6] is -6.77%.
With `C=C1C[C@@]23CC[C@H]4[C@@](C)(CCC[C@@]4(C)C(=O)O)[C@@H]2CC[C@]1(O)C3`, the Potency result in [1], in assay [2], in [3], in assay [4], in assay [5] and in assay [6] was “inactive” each time. Further, the Potency entry in assay [8], in [9], in [10], in assay [11], in assay [12] and in assay [13] was “inactive” each time. Besides, the viability change in assay [6] was -13.4%. In [7], the compound was classed as inactive.
As for `O=S(=O)(c1cccc2c(Cl)cccc12)N1CCCNCC1`, the outcome in assay [15] and in assay [7] was inactive. The Potency result in assay [1], in assay [2], in assay [3], in [4], in assay [6] and in assay [16] was “inactive” each time. Also, the Potency entry in assay [18], in assay [8], in assay [9], in assay [10] and in [11] was “inactive” each time. Besides, the activation in assay [17] was 1.56% (inactive). Besides, in assay [6], the viability change worked out at 2.63%.
For the compound `CC(=O)O[C@H]1Cc2ccccc2N(C(N)=O)c2ccccc21`, the Potency result in assay [1], in [2], in assay [3], in assay [4], in assay [5] and in assay [6] was “inactive” throughout. In addition, the Potency result in assay [8], in [9], in [10], in [11], in [12] and in [13] was “inactive” throughout. For the same compound, the viability change in assay [6] is -3.02%. Further, in assay [7], the result was inactive.
Turning to `CC(C)(C)c1cc(/C=C(\C#N)C(N)=S)cc(C(C)(C)C)c1O`, the result in [14] and in [15] was inactive. The Potency result in assay [2], in [4], in [16], in assay [18], in assay [9] and in assay [10] was “inactive” throughout. In [17], the activation is 10.6% (inactive).
